This is an account of results in PubChem BioAssay (Tox21).

Records with an inconclusive call do not appear. Activity calls are given as the source filed them. Unless noted, calls follow the shape of the full dose curve.

Assay [1] is described as follows: Nuclear factor erythroid 2-related factor 2/antioxidant responsive element (Nrf2/ARE) small molecule agonists: qHTS cell viability counter screen in human keratinocytes (AID 1919968; active = well fitted curve in the direction sought with a large enough effect in the repeat runs; an effect the other way counts as inactive or inconclusive; also: nearly all actives have a fitted effect of over 55% in size). The essentials:
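KeratinoSens cells (HaCaT keratinocytes stably carrying an ARE-luciferase reporter) were seeded at 1,500 cells/well and rested 5 h at 37 C/5% CO2. They were then exposed to compounds in DMSO for 23 h. Viability was read by CellTiter-Fluor fluorescence after 1 h.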
(In general: In qHTS, concentration-response curves come from the screen itself.)

Assay [2] is described as follows: Nuclear factor erythroid 2-related factor 2/antioxidant responsive element (Nrf2/ARE) small molecule agonists: luciferase reporter gene qHTS assay in human keratinocytes (AID 1919969). Also: nearly all actives have a fitted effect of over 35% in size. In general terms: Reporter assays use an easily measured gene product as a stand-in for the process of interest.
For assay [3], the target named is Gonadotropin-releasing hormone receptor (Homo sapiens) (UniProt P30968). The assay is described as follows: Human gonadotropin-releasing hormone receptor (GnRHR) small molecule agonists, calcium flux assay in GnRHR-HEK293 cells (AID 1920063). Also: nearly all actives have a fitted effect of over 35% in size. The essentials: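 HEK293 cells stably expressing human GnRHR were plated 18 h at 37 °C, loaded with calcium dye 1 h at 37 °C, then given compound in agonist mode; fluorescence (Ex/Em 480/540) read kinetically for 3 min at 1 s intervals.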
Chain of Gonadotropin-releasing hormone receptor (Homo sapiens) (P30968 whole entry, looked up): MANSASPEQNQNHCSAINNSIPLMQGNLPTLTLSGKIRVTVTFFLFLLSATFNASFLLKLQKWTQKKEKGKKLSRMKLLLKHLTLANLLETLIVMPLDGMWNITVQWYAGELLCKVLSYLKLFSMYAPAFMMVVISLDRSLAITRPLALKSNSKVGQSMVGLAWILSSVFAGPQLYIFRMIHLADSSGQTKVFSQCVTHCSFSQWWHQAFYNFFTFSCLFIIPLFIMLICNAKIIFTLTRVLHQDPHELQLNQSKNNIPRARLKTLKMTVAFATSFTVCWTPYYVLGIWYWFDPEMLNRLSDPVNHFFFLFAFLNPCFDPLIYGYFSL
Background: A change in cytosolic calcium serves as a functional read-out for many receptors and channels.

Assay [4] deals with KiSS-1 receptor (Homo sapiens) (UniProt Q969F8). Briefly: Human kisspeptin (KISS1R) small molecule agonists, calcium flux assay in KISS1R-HEK293 cells (AID 1920064; active = well fitted curve in the direction sought with a large enough effect in the repeat runs; an effect the other way counts as inactive or inconclusive). The gist of the method: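 HEK293 cells stably expressing human KISS1R were plated 18 h at 37 °C, loaded with calcium dye for 1 h at 37 °C, then given compound by pin tool. Fluorescence (Ex/Em 480/540) was read kinetically for 3 min.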
Chain of KiSS-1 receptor (Homo sapiens) (Q969F8 whole entry, looked up): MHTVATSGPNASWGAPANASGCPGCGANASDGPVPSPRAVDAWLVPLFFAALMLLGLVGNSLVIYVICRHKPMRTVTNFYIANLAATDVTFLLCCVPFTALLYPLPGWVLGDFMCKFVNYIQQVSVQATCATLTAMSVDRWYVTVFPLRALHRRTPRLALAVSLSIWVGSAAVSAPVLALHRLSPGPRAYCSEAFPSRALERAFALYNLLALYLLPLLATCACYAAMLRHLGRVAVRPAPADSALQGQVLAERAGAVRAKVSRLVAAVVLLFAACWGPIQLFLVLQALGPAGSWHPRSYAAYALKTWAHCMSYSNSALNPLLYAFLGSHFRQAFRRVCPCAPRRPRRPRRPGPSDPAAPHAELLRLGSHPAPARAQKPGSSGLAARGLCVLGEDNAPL

A short description of assay [5]: G protein-coupled receptor (GPCR) small molecule agonists, calcium flux assay: HEK293 wild type cell line counter screen (AID 1920065). The gist of the method:
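Cells were plated and cultured 18 h at 37 C/5% CO2, then loaded with calcium dye for 1 h at 37 C. Compounds in DMSO were pin-transferred in agonist mode, and fluorescence (Ex/Em 480/540) was read kinetically for 3 min at 1 s intervals.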

Assay [6] can be described thus: p53 small molecule agonists, cell-based qHTS assay with human liver microsomes (AID 1963577).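 Also: p53 response element beta-lactamase reporter cells with liver microsomes plus NADPH.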 The essentials: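 Metabolically competent format: test substances, human liver microsomes and NADPH (both 0.5 mg/mL final) incubated with p53RE-bla cells 16 h at 37 C. Beta-lactamase reporter signal then quantified by fluorescence.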
Assay [7] can be described thus: p53 small molecule agonists, cell-based qHTS assay with rat liver microsomes (AID 1963578). The gist of the method:
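Each plate received p53RE-bla cells, then compound, then rat liver microsomes and NADPH (both 0.5 mg/mL final). Plates were held 16 h at 37 C, and beta-lactamase activity was detected with LiveBLAzer over 2 h.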

Assay [8] in a line: p53 small molecule agonists, cell-based qHTS assay with human liver microsomes: qHTS cell viability counter screen (AID 1963579). Also: nearly all actives have a fitted effect of over 45% in size. The gist of the method: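 Tox21 library compounds, delivered from DMSO stocks, were tested on p53RE-bla cells together with 0.5 mg/mL human liver microsomes and 0.5 mg/mL NADPH (final) over 16 h at 37 C; CellTiter-Glo luminescence served as the cytotoxicity measure.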

Assay [9] in a line: p53 small molecule agonists, cell-based qHTS assay with rat liver microsomes: qHTS cell viability counter screen (AID 1963580). Also: nearly all actives have a fitted effect of over 45% in size. The gist of the method:
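In HCT-116 cells carrying a p53 response element-bla reporter, compounds were metabolically activated in situ by rat liver microsomes with NADPH over 16 h. Cell ATP content then served as the cytotoxicity measure.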

A short description of assay [10]: p53 small molecule agonists, cell-based qHTS assay: qHTS cell viability counter screen (AID 1963581). Also: nearly all actives have a fitted effect of over 45% in size. The gist of the method: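 p53RE-bla HCT-116 cells were exposed to compounds for 16 h at 37 C; after the beta-lactamase FRET read in the same wells, CellTiter-Glo was added and luminescence (intracellular ATP) read after 30 min at room temperature.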
A short description of assay [11]: p53 small molecule agonists, cell-based qHTS assay (AID 1963582; active = well fitted activation curve with a large enough effect in the signal ratio in the repeat runs, not every such curve was filed as active; the % refers to the signal ratio). The gist of the method: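 p53RE-bla beta-lactamase reporter cells rested 5 h at 37 C/5% CO2, then received compounds in DMSO by pin transfer and were incubated 16 h at 37 C. LiveBLAzer B/G FRET substrate was loaded for 2 h at room temperature before fluorescence reading.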
Assay [12] addresses 5-hydroxytryptamine receptor 2A (Homo sapiens) (UniProt P28223). The assay is described as follows: 5-hydroxytryptamine receptor 2A (HTR2A) small molecule agonists, cell-based qHTS assay (AID 1963587). Also: nearly all actives have a fitted effect of over 30% in size. The essentials:
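HTR2A-CHO cells, plated 18 h at 37 C/5% CO2, dye-loaded 1 h at 37 C; compounds in DMSO added by pin tool (agonist mode). Intracellular calcium flux read as kinetic fluorescence on FDSS over 2 min at 1 s intervals.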

Assay [13] addresses Muscarinic acetylcholine receptor M1 (Homo sapiens) (UniProt P11229). Briefly: Cholinergic receptor muscarinic 1 (CHRM1) small molecule antagonists, cell-based qHTS assay (AID 1963588). Also: nearly all actives have a fitted effect of over 40% in size. Also: potency is read from the fitted curve at half-maximal effect. The essentials: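 CHRM1-CHO calcium-flux assay, antagonist mode. Cells were seeded 18 h, dye-loaded 1 h at 37 C and given compound for 5 min at RT, then acetylcholine was added at 50nM. FDSS fluorescence was read 3 min; 15 concentrations, three runs.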

The nature of assay [14]: cAMP Responsive Elements (CRE) small molecule agonists, cell-based qHTS assay (AID 1963590). The gist of the method:
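CRE-bla HEK 293T cells in DMEM with 10% dialyzed FBS, NEAA, pyruvate and 25 mM HEPES were plated 18 h at 37 C/5% CO2, then exposed to compounds in DMSO for 3 h before LiveBLAzer B/G FRET substrate addition.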

Assay [15] in a line: cAMP Responsive Elements (CRE) small molecule antagonists, cell-based qHTS assay (AID 1963591; active = well fitted inhibition curve with a large enough effect in the signal ratio in the repeat runs, not every such curve was filed as active; the % refers to the signal ratio). The gist of the method:
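CRE-bla HEK293T cells were plated 18 h at 37 °C/5% CO2, pinned with compound in DMSO, then stimulated with NKH477 at 0.25 uM final for 3 h. LiveBLAzer B/G FRET substrate was added and plates incubated 2 h at room temperature.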

Assay [16] deals with Beta-2 adrenergic receptor (Homo sapiens) (UniProt P07550). Briefly: Adrenergic beta2 receptor (ADRB2) small molecule antagonists, cell-based qHTS assay (AID 1963592). Also: series mostly up to about 92 µM; nearly all actives have a fitted effect of over 50% in size. The essentials:
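Cells (CHO, stable ADRB2 overexpression) incubated 18-20hr at 37C; compounds added from DMSO; agonist mix (1nM isoproterenol, 100uM IBMX, 25uM Ro-20-1724) added; 0.5hr RT; d2-cAMP and anti-cAMP-cryptate added; 1hr RT; 665/615 nm read.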

The target of assay [17] is D(2) dopamine receptor (Homo sapiens) (UniProt P14416). The assay is described as follows: Dopamine D2 receptor (DRD2) small molecule agonists, cell-based qHTS assay (AID 1963594). Also: nearly all actives have a fitted effect of over 35% in size. The essentials:
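HEK293 cells stably expressing DRD2 were cultured 24 h at 37 C, then given Ro20-1724 (0.1 mM final) and compounds for 10 min at room temperature. NKH477 (200nM) was then added for 30 min. cAMP was read by HTRF.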

Assay [18] shares this target. The assay is described as follows: Dopamine D2 receptor (DRD2) small molecule antagonists, cell-based qHTS assay (AID 1963595; active = well fitted inhibition curve with a large enough effect in the signal ratio in the repeat runs, with a control signal flat; the % refers to the signal ratio). The gist of the method: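 Cells were plated and grown for 24 h at 37 °C. Ro20-1724 (0.1 mM final) went in first, then compound for 10 min. NKH477 (200 nM) with quinpirole (12 nM) followed for 30 min at RT, then HTRF detection reagents for 1 h.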

The target of assay [19] is Muscarinic acetylcholine receptor M1 (Homo sapiens) (UniProt P11229). Briefly: Cholinergic receptor muscarinic 1 (CHRM1) small molecule agonists, cell-based qHTS assay (AID 1963589). Also: nearly all actives have a fitted effect of over 35% in size. The essentials: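 CHO cells stably expressing human CHRM1, seeded 18 h at 37 C/5% CO2, dye-loaded 1 h at 37 C, then given compound in agonist mode; intracellular calcium fluorescence read kinetically at 1 s intervals. Fifteen concentrations, three independent runs.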
Chain of Muscarinic acetylcholine receptor M1 (Homo sapiens) (P11229 whole entry, looked up): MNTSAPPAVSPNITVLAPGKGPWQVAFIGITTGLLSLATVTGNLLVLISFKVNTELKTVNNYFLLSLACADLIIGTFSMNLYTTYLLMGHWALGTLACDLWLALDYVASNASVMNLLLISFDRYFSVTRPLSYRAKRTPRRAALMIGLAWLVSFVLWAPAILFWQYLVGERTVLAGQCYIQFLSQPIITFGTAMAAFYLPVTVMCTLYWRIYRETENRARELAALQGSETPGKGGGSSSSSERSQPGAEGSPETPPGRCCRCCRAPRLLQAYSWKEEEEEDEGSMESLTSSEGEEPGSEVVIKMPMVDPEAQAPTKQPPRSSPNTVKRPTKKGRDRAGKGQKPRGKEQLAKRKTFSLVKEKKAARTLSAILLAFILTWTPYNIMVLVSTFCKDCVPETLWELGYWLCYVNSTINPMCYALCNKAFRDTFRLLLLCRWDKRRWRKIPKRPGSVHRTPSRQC

Assay [20] concerns the target 5-hydroxytryptamine receptor 2A (Homo sapiens) (UniProt P28223). The assay is described as follows: 5-hydroxytryptamine receptor 2A (HTR2A) small molecule antagonists, cell-based qHTS assay (AID 1963586). Also: nearly all actives have a fitted effect of over 45% in size. The essentials:
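Antagonist-mode intracellular calcium assay: DOI (4 nM) added after 5 min compound pre-incubation at room temperature to dye-loaded HTR2A-CHO cells. Fluorescence followed for 3 min, sampled every second.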

Chain of Beta-2 adrenergic receptor (Homo sapiens) (P07550 whole entry, looked up): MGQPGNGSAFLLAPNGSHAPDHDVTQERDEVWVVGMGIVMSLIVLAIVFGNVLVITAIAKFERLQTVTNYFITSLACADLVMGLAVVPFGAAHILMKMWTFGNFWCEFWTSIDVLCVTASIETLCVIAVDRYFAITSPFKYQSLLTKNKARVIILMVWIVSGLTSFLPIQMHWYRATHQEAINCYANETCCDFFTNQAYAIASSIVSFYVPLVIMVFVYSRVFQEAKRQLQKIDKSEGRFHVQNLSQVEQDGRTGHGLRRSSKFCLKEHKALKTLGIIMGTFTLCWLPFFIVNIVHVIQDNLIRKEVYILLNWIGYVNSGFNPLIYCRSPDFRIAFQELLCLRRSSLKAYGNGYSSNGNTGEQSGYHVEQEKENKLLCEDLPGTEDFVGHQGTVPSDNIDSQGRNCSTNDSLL
Chain of D(2) dopamine receptor (Homo sapiens) (P14416 whole entry, looked up): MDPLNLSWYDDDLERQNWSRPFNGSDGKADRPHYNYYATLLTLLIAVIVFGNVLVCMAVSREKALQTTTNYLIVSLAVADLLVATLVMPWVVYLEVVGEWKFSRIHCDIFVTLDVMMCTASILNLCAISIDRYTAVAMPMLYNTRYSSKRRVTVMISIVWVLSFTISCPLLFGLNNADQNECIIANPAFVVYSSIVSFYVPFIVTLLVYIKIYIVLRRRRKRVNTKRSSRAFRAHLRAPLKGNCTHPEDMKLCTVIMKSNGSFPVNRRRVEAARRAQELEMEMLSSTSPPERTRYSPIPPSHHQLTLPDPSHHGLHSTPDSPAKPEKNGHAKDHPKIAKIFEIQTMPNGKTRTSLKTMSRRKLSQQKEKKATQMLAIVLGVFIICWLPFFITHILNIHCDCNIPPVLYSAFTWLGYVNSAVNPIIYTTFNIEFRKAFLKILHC
Chain of 5-hydroxytryptamine receptor 2A (Homo sapiens) (P28223 whole entry, looked up): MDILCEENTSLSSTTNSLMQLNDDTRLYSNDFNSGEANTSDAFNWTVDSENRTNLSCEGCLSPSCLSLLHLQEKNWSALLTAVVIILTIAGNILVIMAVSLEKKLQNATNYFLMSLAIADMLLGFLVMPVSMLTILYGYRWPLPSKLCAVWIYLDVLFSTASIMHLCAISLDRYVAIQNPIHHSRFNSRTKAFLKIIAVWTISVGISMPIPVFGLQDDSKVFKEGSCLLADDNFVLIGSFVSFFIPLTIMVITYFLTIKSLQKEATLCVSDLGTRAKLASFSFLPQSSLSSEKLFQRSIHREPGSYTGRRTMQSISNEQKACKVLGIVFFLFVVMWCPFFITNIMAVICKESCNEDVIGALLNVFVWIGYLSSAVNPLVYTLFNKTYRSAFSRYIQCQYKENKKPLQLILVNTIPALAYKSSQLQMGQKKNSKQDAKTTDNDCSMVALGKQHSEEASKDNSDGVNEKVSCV

For `CN(C)C(=O)Nc1cccc(C(F)(F)F)c1`, the Potency entry in assay [1], in [2], in assay [3], in assay [4], in assay [5] and in [6] was “inactive” throughout. The Potency result in assay [7], in [8], in [9], in assay [10], in [11] and in assay [12] was “inactive” in each case. Besides, the Potency entry in assay [13], in assay [14], in assay [15], in assay [16], in assay [17] and in assay [18] was “inactive” in each case.
`Oc1ccc(Cl)c(Cl)c1`: the Potency result in assay [1], in [2], in assay [3], in assay [4], in assay [5] and in assay [6] was “inactive” in each case. The Potency result in assay [7], in [8], in [9], in [10], in assay [11] and in [12] was “inactive” each time. Moreover, the Potency entry in assay [13], in assay [19], in assay [14], in assay [15], in [16] and in [17] was “inactive” throughout. The Potency result in assay [18] was “inactive”.
On to `CC1CCC(=O)O1` (configuration not stated), for which the Potency entry in assay [1], in assay [2], in [3], in assay [4], in assay [5] and in assay [6] was “inactive” throughout. The Potency entry in assay [7], in [8], in assay [9], in assay [10], in assay [11] and in assay [12] was “inactive” each time. For the same compound, the Potency entry in assay [13], in assay [19], in assay [14], in [15], in [16] and in assay [17] was “inactive” throughout. In addition, the Potency entry in assay [18] is “inactive”.
As for `O=[N+]([O-])c1ccc(CBr)cc1`, the Potency entry in assay [1], in assay [2], in assay [3], in [4], in assay [5] and in assay [6] was “inactive” each time. For the same compound, the Potency entry in [7], in [8], in assay [9], in [10], in [20] and in assay [12] was “inactive” in each case. The Potency entry in assay [13], in [19], in assay [14], in assay [15], in assay [16] and in assay [17] was “inactive” in each case. Moreover, in assay [18], the Potency entry was “inactive”.
In the case of `FC(Cl)(Cl)Cl`, the Potency result in assay [1], in assay [2], in assay [3], in assay [4], in [5] and in [6] was “inactive” in each case. Moreover, the Potency entry in assay [7], in assay [8], in assay [9], in assay [10], in [11] and in assay [12] was “inactive” each time. Moreover, the Potency entry in assay [13], in assay [19], in [15], in assay [16], in assay [17] and in assay [18] was “inactive” throughout.
In the case of `CCCCN=C=O`, the Potency result in [1], in assay [2], in assay [3], in assay [4], in assay [5] and in assay [6] was “inactive” in each case. For the same compound, the Potency entry in assay [7], in [8], in assay [9], in [10], in assay [11] and in [13] was “inactive” each time. In addition, the Potency result in assay [14], in assay [15], in assay [16] and in [18] was “inactive” throughout.
`CC(C)=CCN1CC[C@@]2(C)c3cc(O)ccc3C[C@@H]1[C@@H]2C`: the Potency result in [1], in assay [2], in [3], in assay [4], in assay [5] and in [6] was “inactive” throughout. The Potency entry in [7], in assay [8], in assay [9], in [10], in assay [11] and in assay [12] was “inactive” throughout. Besides, the Potency result in assay [19], in assay [14], in [15], in assay [16] and in [17] was “inactive” throughout. The Potency in assay [13] is 9.28 µM (active).
